Compounds with a hit are over-represented: about 4.1% of the library has one in this group of screens.
ssDAF12 agonist: S. stercoralis DAF-12 activation, primary screen; 370,000 tested, 1% active; activation, % at 6.8 µM; HEK293 ssDAF-12/GRIP1 lit1-tk-luc reporter, luminescence; % of 3 µM dafachronic acid response;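 active means activation above the mean over all tested compounds plus 3 SD, cut at about 0.9% in these data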;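 further: 0% = DMSO-only wells and 100% = 3 µM delta7-dafachronic acid wells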
DAX1 inh-1: inhibitors of human orphan nuclear receptor DAX1 (NR0B1). P51843. HEK293 Gal4-DAX1 luciferase reporter, luminescence. inhibition, % at 6.75 µM. 340,000 tested, 0.99% active;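 active means inhibition above the mean over all tested compounds plus 3 SD, cut at about 4.2% in these data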;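 further: 0% = DAX1-transfected cells with DMSO and 100% = empty-vector control cells with DMSO; inhibition shows as a rise in luminescence from relieved DAX1 repression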
hcDAF-12 act: H. contortus DAF-12 activation, primary screen; activation, % at 6.8 µM; AID 652067; 370,000 tested, 1.4% active; HEK293 hcDAF-12 lit1-tk-luc reporter, luminescence; 0% DMSO, 100% Δ7-dafachronic acid;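 active means activation above the mean of all tested compounds plus 3 SD, cut at about 5.5% in these data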;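 further: 100% = response to 3 µM Δ7-dafachronic acid high control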
hgDAF12 agonist: hgDAF-12 agonism, primary luciferase screen; HEK293 GAL4-hgDAF12 UAS-luciferase reporter, agonist luminescence; normalized to butyrate control; activation, % at 6.8 µM; 370,000 tested, 1.8% active;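 active means activation above a cutoff set at the mean of all screened compounds plus 3 SD, cut at about 10% in these data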;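 further: 0% = DMSO wells and 100% = sodium butyrate wells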
DAX1 inh-2: inhibitors of DAX1 repression of SF-1 activated StAR promoter; HEK293T StAR-luciferase reporter, SF-1/DAX-1 repression relief; inhibition, % at 6.8 µM; 370,000 tested, 1.1% active; AID 652010;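 active means inhibition above the mean over all tested compounds plus 3 SD, cut at about 3.6% in these data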;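 further: 0% = DAX-1 cells with DMSO and 100% = cells lacking DAX-1 with DMSO; higher inhibition means more luminescence from relief of DAX-1 repression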
DAX1 inh confirm: confirmation of human DAX1 (NR0B1) inhibitors | shares compounds with DAX1 inh-2 | HEK293T StAR-promoter luciferase reporter, SF-1/DAX-1 repression | inhibition, % at 6.8 µM | 2,400 tested, 87% active;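 active means inhibition above the average of every tested compound plus 3 SD, cut at about 3.8% in these data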;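 further: 0% = DAX-1 cells with DMSO and 100% = no DAX-1 control cells with DMSO; active compounds raise luminescence by relieving repression of the StAR reporter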
SF1 mutant ctr: counter-screen for DAX1 inhibitors: nonselective inhibitors with SF-1 AF2 mutant; shares compounds with DAX1 inh-2; HEK293 StAR-luciferase, luminescence; inhibition, % at 6.8 µM; 2,400 tested, 78% active;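 active means inhibition above the mean of all tested compounds plus 3 SD, cut at about 3% in these data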;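 further: 0% = DAX-1 transfected cells with DMSO and 100% = cells without DAX-1 with DMSO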
LXR ag: counter-screen for hcDAF-12 agonists: agonists of human LXR-beta; shares compounds with hcDAF-12 act; HEK293 Gal4-LXR tk-luc reporter, luminescence, 24 h; normalized: DMSO 0%, positive control 100%; activation, % at 6.8 µM; 3,400 tested, under 10 active; AID 743027;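 active means mean percent activation of the reporter above a cutoff set as the average over tested compounds plus their standard deviation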
Target sequence (P55055 whole entry, looked up, the tested form may be a part): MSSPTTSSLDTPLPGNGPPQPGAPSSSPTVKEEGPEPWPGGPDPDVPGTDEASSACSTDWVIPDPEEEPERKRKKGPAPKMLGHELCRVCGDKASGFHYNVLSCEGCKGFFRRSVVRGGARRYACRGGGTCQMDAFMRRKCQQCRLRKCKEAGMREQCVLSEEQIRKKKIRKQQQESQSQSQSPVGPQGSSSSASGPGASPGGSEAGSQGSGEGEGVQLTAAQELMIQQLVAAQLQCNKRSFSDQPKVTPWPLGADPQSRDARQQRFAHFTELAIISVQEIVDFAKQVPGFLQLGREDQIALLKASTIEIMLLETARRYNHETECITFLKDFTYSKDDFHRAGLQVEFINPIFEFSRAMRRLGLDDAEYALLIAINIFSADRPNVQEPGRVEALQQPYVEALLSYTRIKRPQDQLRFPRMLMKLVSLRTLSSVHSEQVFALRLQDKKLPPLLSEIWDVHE
hcDAF12 conf: hcDAF-12 agonism, confirmation assay; shares compounds with hcDAF-12 act; HEK293 hcDAF-12 lit1-tk-luc reporter, luminescence; % of Δ7-dafachronic acid response; activation, % at 6.8 µM; 3,400 tested, 61% active; AID 743032;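 active means mean activation across triplicate tests above the threshold derived from the earlier primary screen, cut at about 5.5% in these data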;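 further: 0% = DMSO only wells and 100% = 3 µM Δ7-dafachronic acid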
hgDAF12 ag: hgDAF-12 agonism, confirmation assay | shares compounds with hgDAF12 agonist | HEK293 GAL4-hgDAF12 luciferase reporter, agonist mode; percent of butyrate response | activation, % at 6.8 µM | 3,300 tested, 80% active | AID 743050;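 active means mean activation over triplicate wells above the hit cutoff derived from the earlier primary screen, cut at about 11% in these data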;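 further: 0% = DMSO low control and 100% = 2 mM sodium butyrate high control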
LXRb DAF12 ctr: LXR-beta agonism as DAF-12 counter-screen | activation, % at 6.8 µM | shares compounds with hgDAF12 agonist | HEK293 Gal4-LXR luciferase reporter, 24 h | AID 743051 | 3,300 tested, under 10 active;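 active means mean activation of the triplicate above a set limit carried over from the primary screen, none filed active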
* marks the source's active call; other numbers are inactive results; nt = no result shown.

SMILES	ssDAF12 agonist	DAX1 inh-1	hcDAF-12 act	hgDAF12 agonist	DAX1 inh-2	DAX1 inh confirm	SF1 mutant ctr	LXR ag	hcDAF12 conf	hgDAF12 ag	LXRb DAF12 ctr
C=CCN(C)CC#Cc1ccccc1C	-0.9	nt	-2.1	1.9	0.0	nt	nt	nt	nt	nt	nt
CCC(=O)Nc1cc2nn(-c3ccc(OC)cc3)nc2cc1C	0.3	5.5*	5.5	15.6*	5.1*	13.1*	3.3*	nt	nt	13.7*	1.1
O=C(Nc1ccc2c(c1)OCCO2)c1cc2ccccc2o1	1.0*	0.0	12.2*	20.1*	5.7*	20.1*	8.3*	1.8	8.1*	16.9*	1.1
Cc1ccc(C(=O)NCc2ccc3c(c2)OCO3)c(C)c1	-1.2	-1.1	-0.1	3.4	0.5	nt	nt	nt	nt	nt	nt
CC1CCN(c2ncnc3c2cnn3-c2ccccc2)CC1	-0.5	2.5	4.2	14.7*	7.7*	14.4*	12.1*	nt	nt	13.7*	0.8
COC(=O)[C@]1(Cc2ccccc2)NC=C(C(=O)c2ccc(F)cc2)[C@@H]1c1ccccc1	-0.9	nt	-1.2	1.3	0.5	nt	nt	nt	nt	nt	nt
O=C(NC(=S)Nc1ccccc1Br)C1CCC1	-0.5	1.5	2.1	6.7	2.0	nt	nt	nt	nt	nt	nt
C/C(=N\NC(=O)c1ccncc1)c1ccc(NC(=O)c2ccc(Cl)cc2)cc1	-0.5	2.2	1.4	17.2*	7.5*	3.1	2.9*	nt	nt	4.3	0.1
CC(C)Nc1ncnc2c1cnn2-c1ccc(Cl)cc1	0.5	-1.0	3.6	16.2*	4.8*	11.0*	2.7	nt	nt	3.7	1.0
CN(CCCOC(=O)c1cc2ccccc2o1)C1CN(Cc2cn(Cc3ccccc3C(F)(F)F)nn2)S(=O)(=O)C1 (stereo unspecified)	-1.3	nt	1.8	-0.5	-0.4	nt	nt	nt	nt	nt	nt
c1ccc(Nc2nc(-c3cccnc3)cs2)nc1	0.3	0.7	10.4*	17.9*	5.8*	7.5*	6.3*	1.5	8.1*	20.2*	1.0
COC(=O)c1cn(-c2ccc(-c3noc4c3C(=O)N(CC(=O)N3CCOCC3)CC4)cc2)nn1	-1.6	nt	1.5	0.4	0.2	nt	nt	nt	nt	nt	nt
O=S1(=O)c2ccc(N3CCC[C@H]3CO)cc2OCCCN1C1CC1	-0.6	nt	-2.3	-1.5	0.4	nt	nt	nt	nt	nt	nt
COc1ccc(C(=O)N/N=C/c2ccccn2)cc1	-0.5	0.2	1.4	13.5*	4.5*	6.6*	4.1*	nt	nt	12.9*	0.5
O=C(Nc1ccccc1O)c1ccc(NS(=O)(=O)c2cccc3cccnc23)cc1	2.3*	18.2*	19.4*	83.5*	53.9*	90.8*	38.4*	1.1	13.2*	89.4*	0.7
Cc1ccc(NC(=O)Nc2ccc3c(c2)nc(C)n3C)cc1	0.6	-0.6	8.7*	17.4*	6.4*	16.0*	7.2*	1.2	4.9	17.2*	0.8
Cc1ccc2nc(-c3ccc(NC(=S)NC4CC(C)(C)NC(C)(C)C4)cc3)sc2c1	0.6	4.4*	4.8	18.5*	7.5*	11.9*	10.4*	nt	nt	17.4*	0.7
O=C(Nc1ccc2c(c1)CCC2)c1ccccc1F	0.7	2.2	15.2*	20.0*	6.7*	13.8*	7.2*	1.8	11.6*	20.5*	1.2
CCCCN(C(=O)C1=COCCO1)c1c(N)n(CCCC)c(=O)[nH]c1=O	-0.9	0.3	0.2	1.0	0.6	nt	nt	nt	nt	nt	nt
Cc1c(C(=O)NCCc2ccccc2)oc2ccc(S(=O)(=O)N3CCOCC3)cc12	-1.2	-0.1	-3.2	1.4	-0.5	nt	nt	nt	nt	nt	nt

Compound activity as filed in PubChem.
